Assay results: article PMC4552634, “A New Set of Chemical Starting Points with Plasmodium falciparum Transmission-Blocking Potential for Antimalarial Drug Discovery” (PLoS ONE, 2015)
Among all 13,000 compounds or so, about 3,200 (25%) showed an effect of 50% or more. Some of the results follow.

tested on: P. falciparum stage V gametocytes; design: BacTiter-Glo ATP luminescence viability of purified stage V gametocytes in 384-well plates, per cent inhibition versus DMSO; details: 48 h, 5 µM; inhibitor

Structure (SMILES)	% Inhibition [%]
CCNc1cc(-c2cccc(OC)c2)nc(Nc2ccc(F)cc2)n1 [TCMDC-134014]	-12.85
O=C(/C=C/c1ccc(Cl)c(Cl)c1)NC1CCC(CN2CCC(c3nc4ccccc4s3)CC2)CC1 (stereo not drawn) [TCMDC-140215]	29.32
O=C(c1cccc(-c2noc(C(F)(F)F)n2)c1)N1CCN(c2nsc3ccccc23)CC1 [TCMDC-132425]	-18.4
O=S(=O)(c1c(Cl)cccc1Cl)N1CCCCC(c2ccc(C(F)(F)F)cc2)=N1 [TCMDC-134537]	50.16
O=C(NC1CCN(Cc2ccc(O)cc2)CC1)c1ccc(Cl)c(Cl)c1 [TCMDC-141735]	18.11
CN(C)CCNCc1cccc(-c2ccc3c(Nc4ccc(F)cc4Cl)ccnc3c2)c1 [TCMDC-138412]	66.82
Fc1ccc2[nH]c(-c3ccc(-c4ccc(CNCc5cnn(-c6ccccc6)n5)cc4)cc3)nc2c1.O=C(O)C(F)(F)F [TCMDC-132969]	45.68
COc1ccc(NC(=O)/C=C/c2cc(F)cc(C(F)(F)F)c2)cc1OCCN(C(C)C)C(C)C [TCMDC-140669]	-66.83
CCN(CCCN1CCCCC1)c1cc(C)nc(Nc2ccc(Cl)cc2C)n1 [TCMDC-132447]	51.94
CCC(CCON1C(N)=NC(N)=NC1(C)C)c1ccc(Cl)c(Cl)c1 (stereo not drawn) [TCMDC-131702]	42.49
FC(F)(F)c1cccc(CNCC2CCN(Cc3ccc4c(c3)OCO4)CC2)c1 [TCMDC-141673]	2.788
O=C(Nc1ccc(OC2CCN(Cc3ccsc3)C2)c(Cl)c1)c1ccsc1 (stereo not drawn) [TCMDC-133947]	1.522
CN1CCN(c2cc(-c3cccnc3)nc(-c3ccncc3)n2)CC1 [TCMDC-125593]	52.46
CC(C)CC(=O)NC1CCN(Cc2c(-c3cccs3)nc3ccccc3c2C(=O)N[C@@H](C)C2CCCCC2)CC1 [TCMDC-141791]	-23.57
Cc1ccccc1C(O)CNc1ccnc(Nc2cccc(C#N)c2)n1 (stereo not drawn) [TCMDC-136566]	9.635
CC(=O)Nc1ccc(C(=O)Nc2cccc(-c3cccc(-c4nc5ccc(C(F)(F)F)cc5[nH]4)c3)c2)cn1 [TCMDC-136828]	75.79
N#Cc1ccc(CN2CCC(Oc3ccc(NC(=O)c4cccs4)cc3)CC2)cc1 [TCMDC-133953]	32.19
COc1ccc2c(CCNc3nc(SC)ncc3C(=O)NCCc3ccc(F)cc3)c[nH]c2c1 [TCMDC-136796]	55
COc1ccc(C(=O)C2CCN(CCCCNC(=O)c3ccc(NC(=O)c4ccc(Cl)cc4)cc3)CC2)c(OC)c1 [TCMDC-138625]	-32.94
CCCCCCCN1CC[C@@H](CCC(O)c2ccnc3ccc(OC)cc23)[C@@H](CC)C1 (stereo partly drawn) [TCMDC-138954]	9.095
c1cc(CN2CCCCC2)cc(-c2cccc(-c3nc4ccccc4[nH]3)c2)c1 [TCMDC-133914]	-55.81
O=[N+]([O-])c1ccc(C=NO)nc1 [TCMDC-131967]	114.3
CCN(CC)CCCCNc1cc(-c2[nH]c(C(C)(C)C)nc2-c2ccc3cc(OC)ccc3c2)ccn1 [TCMDC-141246]	101.1
OCCN1CCN(Cc2ccc(-c3ccc(-c4nc5ccc(F)cc5[nH]4)cc3)cc2)CC1 [TCMDC-133030]	-14.7
CCC[C@@H]([C@@H](CC1CCCCC1)C(=O)N[C@H](C(=O)Nc1nccs1)C(C)(C)SCCNC(=O)OCC)N(O)C=O [TCMDC-137778]	36.34
COc1cccc(-c2nn(C)c3sc(C(=O)NCCN(C)Cc4ccccc4)cc23)c1 [TCMDC-123583]	-8.796

Structure (SMILES)	% Inhibition [%]
COc1cc2nc(N(C)C)nc(Nc3ccc4c(cnn4Cc4ccccc4)c3)c2cc1OC [TCMDC-138082]	11.6
O=C(/C=C/c1ccc(Cl)c(Cl)c1)N1CCC(NCc2ccc3[nH]ccc3c2)CC1 [TCMDC-134198]	36.44
COc1ccc(S(=O)(=O)N2CCCC(C)C2)cc1N1CCN(C(=O)c2ccc([N+](=O)[O-])o2)CC1 (stereo not drawn) [TCMDC-124803]	27.68
OC(c1cccc2ccccc12)C1CN(CCc2ccccc2)CCC1(O)c1ccccc1 (stereo not drawn) [TCMDC-131998]	42.45
O=C(/C=C/c1ccc(Cl)c(Cl)c1)NC1CCC(CN2CCC(Cc3cc4ccccc4[nH]3)CC2)CC1 (stereo not drawn) [TCMDC-140232]	-17.26
CCOC(=O)[C@H](Cc1cccc2ccccc12)NC(=O)[C@H](CCC(=O)OC(C)(C)C)NC(=O)c1ccc(N(C)Cc2cnc3nc(N)nc(N)c3n2)cc1 [TCMDC-137288]	41.06
CCn1c(-c2nonc2N)nc2c(-c3ccc(CO)o3)ncc(OCCCN)c21 [TCMDC-133807]	-40.81
Cc1c(-c2cccc(Br)c2)[nH]c2nc(N)nc(N)c12 [TCMDC-137836]	-91.89
COc1cc(CNc2ccc(N3CCCC3)cc2)cc(Cl)c1OC [TCMDC-124518]	100.8
Cc1cc(N(C)CCCN2CCCCC2)nc(Nc2ccc(Cl)cc2)n1 [TCMDC-137485]	86.59
CCOc1c(OC)ccc2c1CCN(CCN1CCC(CNC(=O)c3ccc(-c4ccc(C(F)(F)F)cc4)cc3)CC1)C2 [TCMDC-138806]	11.85
CCNc1cc(C(=O)N[C@@H](Cc2ccccc2)[C@H](O)CN[C@@H](C)c2cccc(OC)c2)cc(N2CCCC2=O)c1 [TCMDC-138824]	-0.5109
O=C(NCCCNc1ccnc2cc(Cl)ccc12)c1ccccc1F [TCMDC-125231]	46.84
O=C(Cc1cccc(Cl)c1)Nc1ccc(N2CCC(NCc3ccc4ncccc4c3)CC2)cc1 [TCMDC-124660]	24.81
Cc1ccc(-c2nc(N3CCN(C(=O)c4ccco4)CC3)c3ccc(Cl)cc3n2)cc1 [TCMDC-124781]	24.46
COC(=O)c1ccc(OCC(C)NCC(O)c2cccc(C(F)(F)F)c2)cc1 (stereo not drawn) [TCMDC-131464]	25.27
CCCc1cc(NC2CCN(C)CC2)nc(Nc2cccc(OC)c2)n1 [TCMDC-134001]	21.8
Cn1cccc1C(=O)Nc1cccc(-c2nn3ccccc3c2-c2ccnc(Nc3ccc4c(c3)OCCO4)n2)c1 [TCMDC-135663]	-4.275
O=C(NC1CCCCN(Cc2ccccc2O)C1)c1cccc(C(F)(F)F)c1 (stereo not drawn) [TCMDC-141743]	0.3319
CCOc1ccc(C(=O)Nc2ccc(-c3nc4ccccc4[nH]3)cc2)cc1[N+](=O)[O-] [TCMDC-125221]	-12.2
Cc1ccc(C)c(NC(=O)Nc2ccc(Nc3nc(C)cc(N4CCOCC4)n3)cc2)c1 [TCMDC-124751]	3.565
COc1cc(Nc2ccc3cc(S(=O)(=O)N4CCCCC4C)ccc3n2)cc(OC)c1OC (stereo not drawn) [TCMDC-125163]	-47.67
CN1CCN(C(C(=O)NCc2cc(Cl)cc(Cl)c2)c2ccccc2-c2ccsc2)CC1 (stereo not drawn) [TCMDC-135388]	68.05
OCCN1CCN(Cc2cccc(-c3ccc(-c4nc5ccc(C(F)(F)F)cc5[nH]4)cc3)c2)CC1 [TCMDC-133031]	3.481
O=C(Nc1ccccc1)N(Cc1ccc(-c2ccc(CNC3CCCC3)cc2)cc1)C1CCN(Cc2ccccc2)CC1 [TCMDC-140602]	100.4
COc1ccc2nccc(NC(=O)C3CCC(NCc4ccc5c(c4)NC(=O)CS5)CC3)c2c1 (stereo not drawn) [TCMDC-141228]	28.37

Structure (SMILES)	% Inhibition [%]
COc1ccc2ncc(F)c(CCN3C4CCC3CC(NCc3cc5c(cn3)OCS5)C4)c2n1 (stereo not drawn) [TCMDC-135637]	24.95
O=C(NCc1cccc(Br)c1)c1ccc(CNC2CCN(Cc3ccccc3)CC2)cc1 [TCMDC-140788]	24.75
O=C(N/C(=C/c1cccc([N+](=O)[O-])c1)c1nc2ccccc2[nH]1)c1cccc(Br)c1 [TCMDC-123667]	25.9
Oc1ccc2[nH]cc(C3CCN(CCCNCc4ccc(-c5ccccc5)cc4)CC3)c2c1 [TCMDC-139047]	101.4
CN(C(=O)Nc1ccc(C(F)(F)F)cc1)C1CCN(CCCCCNC(=O)/C=C/c2ccc(Cl)c(Cl)c2)CC1 [TCMDC-139524]	54.85
Cc1c(-c2cccc(NC(=O)C(C)(C)Oc3ccc(Cl)cc3)c2)nc2ncccn12 [TCMDC-124460]	51.92
CCOC(=O)c1cn(CC)c2cc(F)c(OC3CC4CCC3(C)C4(C)C)cc2c1=O (stereo not drawn) [TCMDC-124161]	-18.01
CC(=O)Nc1ncc(C(=O)Nc2cccc(-c3ccc(-c4nc5ccc(C(F)(F)F)cc5[nH]4)cc3)c2)s1 [TCMDC-136921]	-28
CN1CCC[C@H]1COc1ccc(CN2CC[C@H](NC(=O)c3ccc(Cl)c(Cl)c3)C2)c2ccccc12 [TCMDC-140270]	22.59
Cc1c(C)c2c(c(C)c1O)CC[C@](C)(C(=O)N1CCC(CCN3CCC(c4c[nH]c5ccccc45)CC3)CC1)O2 [TCMDC-139891]	102.8
CN(C)CCOc1ccc(-c2cc(-c3ccc(Cl)c(O)c3)c(-c3ccnc(N)n3)o2)cc1 [TCMDC-141332]	28.72
Nc1nc2c(ncn2COC2COP(=O)(O)OC2)c(=O)[nH]1 (stereo not drawn) [TCMDC-138021]	10.06
Cc1cc(C(=O)Nc2ccc3c(c2)CCN3C2CCN(Cc3cccc4cc[nH]c34)C2)no1 (stereo not drawn) [TCMDC-135085]	42.96
CN(C)c1cc(NC(=O)Nc2ccccc2)c2ccccc2n1 [TCMDC-123521]	30.25
O=C(/C=C/c1ccc(Cl)c(Cl)c1)NCCC1CCC(N2CCC(c3c[nH]c4ccccc34)CC2)CC1 (stereo not drawn) [TCMDC-139823]	54.15
COc1cc(Cc2cnc(NCCN3CCNCC3)nc2N)ccc1OCc1ccc(C(F)(F)F)cc1 [TCMDC-138704]	48.16
Nc1nc(N)c2c(ccc3c2cnn3S(=O)(=O)N2CCCC2)n1 [TCMDC-137852]	-71.91
COc1ccc(Cc2nc(N=C(N)Nc3ccccc3)ccc2OC)cc1 [TCMDC-138959]	88.7
Oc1ccc(CCNc2nc(NCCOc3cccc4ccccc34)nc(N3CCNCC3)n2)cc1 [TCMDC-134132]	-65.6
Cc1ccc(C(NC(=O)Cc2ccccc2)c2ccc3cccnc3c2O)cc1 (stereo not drawn) [TCMDC-125551]	6.84
O=C(C=Cc1cccs1)Nc1ccc(-c2nc3ccccc3[nH]2)cc1 [TCMDC-123926]	-97.24
O=c1ccc2ccc(F)c3c2n1CC3CN1CCC(NCc2cccc(-c3cccs3)c2)CC1 (stereo not drawn) [TCMDC-134415]	19.28
CC(C)N1CCN(C(CN2CCN(CCCOc3cccc(-c4ccccc4)c3)CC2)c2ccc(F)cc2)CC1 (stereo not drawn) [TCMDC-135498]	62.15
Cc1cc2nc(-c3ccc(C(=O)NCc4cccc(C(F)(F)F)c4)cc3)[nH]c2cc1C [TCMDC-140431]	-14.71
NC1CCN(Cc2cccc(-c3ccc(-c4nc5ccc(C(F)(F)F)cc5[nH]4)cc3)c2)C1 (stereo not drawn) [TCMDC-133837]	42.56
O=C(Nc1cccc(-c2cccc(-c3ccc(F)cc3)n2)c1)c1ccc([N+](=O)[O-])o1 [TCMDC-124807]	101.6
